Inconclusive results are not listed. Activity calls are given as the source filed them. Unless noted, calls come from the whole dose curve; as a rule, active = well fitted curve in the direction sought with a large enough effect; inconclusive = small, poorly fitted or top-dose-only effect, or another doubt; inactive = no such curve, though single readings can be large; an effect the other way counts as inactive or inconclusive.
Columns and labels:
[1] = S16 Schwann cell viability assay (CellTiter-Glo assay) (AID 624031);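 note: native untransfected S16 rat Schwann cells; cellular ATP luminescence as a viability measure; nearly all actives have a fitted effect of over 70% in size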
Procedure, shortened: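 Rat S16 Schwann cells without reporter constructs received compound or DMSO for 24 h at 37 °C under 5% CO2. Cellular ATP was then quantified by CellTiter-Glo luminescence, with vehicle wells defined as 0% activity and cell-free wells as reference.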

[2] = S16 Schwann cell PMP22 intronic element beta-lactamase assay (AID 624044; calls by dose curve; note: nearly all actives have a fitted effect of over 15% in size)
Procedure, shortened: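 Beta-lactamase reporter under a PMP22 intronic regulatory element in stable S16 rat Schwann cells; 24 h compound exposure. 460 nm blue signal normalized between DMSO (0%) and potassium clavulanate, with 535 nm FRET tracking viability; curves classed by r2 and response.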

CP215 = test: qHTS profiling for inhibitors of Plasmodium falciparum proliferation (AID 504749); note: nearly all actives have a fitted effect of over 60% in size; conditions: P. falciparum in erythrocytes, SYBR Green DNA, 72 h; series mostly up to 28.7 µM
Procedure, shortened: (§1)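 Fluorescence of SYBR Green-bound parasite DNA, read at 485/535 nm, served as the growth measure. Infected erythrocytes were cultured with compound 72 h; artemisinin (0.29 uM) and DMSO wells defined the normalization range.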

CP256 = test: as above; conditions: P. falciparum in erythrocytes, SYBR Green DNA, 72 h; series mostly up to 28.7 µM
Procedure, shortened: as §1

CP260 = test: as above; conditions: P. falciparum in erythrocytes, SYBR Green DNA, 72 h; series mostly up to 28.7 µM
Procedure, shortened: as §1

DIV14 = test: as above; conditions: P. falciparum in erythrocytes, SYBR Green DNA, 72 h; series mostly up to 28.7 µM
Procedure, shortened: as §1

DIV17 = test: as above; conditions: P. falciparum in erythrocytes, SYBR Green DNA, 72 h; series mostly up to 28.7 µM
Procedure, shortened: as §1

ICS = test: as above; conditions: P. falciparum in erythrocytes, SYBR Green DNA, 72 h; series mostly up to 28.7 µM
Procedure, shortened: as §1

W2 = test: as above; conditions: P. falciparum in erythrocytes, SYBR Green DNA, 72 h; series mostly up to 28.7 µM
Procedure, shortened: as §1

[3] = Confirmation and Secondary Assay for Modulators of Hemoglobin Beta Chain Splicing at IVS2 705 locus (AID 930);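 note: HeLa cells stably expressing the EGFP-705 splicing reporter; GFP fluorescence per well restored by corrected splicing of the IVS2-705 intron in EGFP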
Procedure, shortened: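 Per-well GFP, captured at 1 x 8 µm resolution with 488 nm excitation, served as the read-out for HeLa EGFP-705 cells incubated 2 days with test compound versus DMSO.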

Measured: Potency

CC(=O)OCC1=C(C(=O)O)N2C(=O)C(NC(=O)Cc3ccccc3)C2SC1 (centres undefined)
not listed: [3]
inactive: all other assays above

C=CC1=C(C(=O)O)N2C(=O)[C@@H](NC(=O)C(N=O)c3csc(N)n3)[C@H]2SC1 (some centres undefined)
not listed: W2 | [3]
inactive: all other assays above

CCC(C)C1NC(=O)C(Cc2ccc(O)cc2)NC(=O)C(N)CSSCC(C(=O)N2CCCC2C(=O)NC(CC(C)C)C(=O)NCC(N)=O)NC(=O)C(CC(N)=O)NC(=O)C(CCC(N)=O)NC1=O (centres undefined)
not listed: [1] | [2] | [3]
inactive: all other assays above

CCC1NC(=O)C(NC(=O)c2ncccc2O)C(C)OC(=O)C(c2ccccc2)NC(=O)C2CC(=O)CCN2C(=O)C(Cc2ccccc2)N(C)C(=O)C2CCCN2C1=O (centres undefined)
inactive: [1] | [2] | CP215 | CP256 | CP260

CCC(=O)O[C@H]1C(O[C@@H]2C(C)[C@H](O[C@H]3C[C@@](C)(OC)C(O)C(C)O3)C(C)C(=O)OC(CC)[C@@](C)(O)C(O)[C@H](C)C(=O)C(C)C[C@]2(C)O)OC(C)CC1N(C)C (some centres undefined)
inactive: [3]

COc1c2ccoc2c(OC)c2oc(=O)ccc12
inactive: [3]

CC(=O)OC1CC[C@@]2(C)C3CC[C@@]4(C)C(CC5O[C@@]6(CCC(C)CO6)C(C)C54)C3CC[C@@H]2C1 (some centres undefined)
inactive: [3]

COc1c2ccoc2cc2oc(C)cc(=O)c12
inactive: [3]

CN(C)c1ccc(O)c2c1C[C@@H]1C[C@H]3C(N(C)C)C(=O)C(C(N)=O)=C(O)[C@@]3(O)C(=O)C1=C2O (some centres undefined)
inactive: [3]

Source: PubChem BioAssay (NCATS)
